The supplement of paper PMC10515830
Counter-ions that a name gives are not always drawn.

Experiments:
Details in all cases: 10 µM; exposure time 6 h
[1] = test system: Danio rerio larvae (5 dpf); assay: difference in excitability vs DMSO (percentage points); higher = more excitable than DMSO
Outline: (§1)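 In 96-well plates, 48 wild-type zebrafish larvae aged 5 dpf per compound received 100 µL egg water with library compound at 10 µM final for 6 h. Three hours into this, a 3-h programme of moving lines and 100 ms, 400Hz tones ran at 28.5 ℃ while plates were photographed every 6 s. Z-LaP Tracker scored the behaviours, and each is given as the compound mean minus the vehicle control mean in percentage points.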

[2] = test system: Danio rerio larvae (5 dpf); assay: difference in startle response vs DMSO (percentage points); higher = stronger startle than DMSO
Outline: as §1

[3] = test system: Danio rerio larvae (5 dpf); assay: difference in activity during first hour vs DMSO (percentage points); higher = more activity than DMSO
Outline: as §1

[4] = test system: Danio rerio larvae (5 dpf); assay: difference in habituation to acoustic stimuli vs DMSO (percentage points); higher = more habituation than DMSO
Outline: as §1

[5] = test system: Danio rerio larvae (5 dpf); assay: difference in combined optomotor response to red, green and blue moving lines vs DMSO (percentage points); higher = stronger optomotor response than DMSO
Outline: as §1

Row | SMILES | difference in excitability [1] | difference in startle response [2] | difference in activity during first hour [3] | difference in habituation to acoustic stimuli [4] | difference [5]
1 | COc1ccc(CC(C)NCC(O)c2ccc(O)c(NC=O)c2)cc1 (stereo not given) [Formoterol (hemifumarate hydrate)] | 9.74 | -13.1 | 49.1 | -7.8 | 1.18
2 | C[C@@H]1[C@H](O)[C@@H](C)/C=C/C=C/C=C/C=C/C=C/C=C/C=C/[C@H](O[C@@H]2O[C@H](C)[C@@H](O)[C@H](N)[C@@H]2O)C[C@@H]2O[C@](O)(C[C@@H](O)C[C@@H](O)[C@H](O)CC[C@@H](O)C[C@@H](O)CC(=O)O[C@H]1C)C[C@H](O)[C@H]2C(=O)O [Amphotericin B] | -0.355 | 0.384 | 4.13 | -0.401 | 1.13
3 | Clc1ccc(CSC(Cn2ccnc2)c2ccc(Cl)cc2Cl)cc1 (stereo not given) [Sulconazole (nitrate)] | 11.3 | -12.7 | -17.2 | -12 | -16.4
4 | CN(C)CCC=C1c2ccccc2C=Cc2ccccc21 [Cyclobenzaprine (hydrochloride)] | 17.5 | -6.94 | 6.26 | -8.81 | 14.9
5 | C[C@@H]1C/C=C/C=C/C=C/C=C/[C@H](O[C@@H]2O[C@H](C)[C@@H](O)[C@H](N)[C@@H]2O)C[C@@H]2O[C@](O)(C[C@@H](O)C[C@H]3O[C@@H]3/C=C/C(=O)O1)C[C@H](O)[C@H]2C(=O)O [Natamycin] | 2.79 | -1.51 | 0.445 | 3.82 | 3.97
6 | Cc1nnc(C(C)C)n1C1C[C@H]2CC[C@@H](C1)N2CC[C@H](NC(=O)C1CCC(F)(F)CC1)c1ccccc1 (stereo in doubt) [Maraviroc] | 11.9 | -3.97 | 5.94 | -1.89 | 4.5
7 | CNC(=O)c1ccc(N2C(=S)N(c3ccc(C#N)c(C(F)(F)F)c3)C(=O)C2(C)C)cc1F | 13.3 | 4.28 | -11 | -1.47 | -0.198
8 | CC[C@H](C)C(=O)O[C@H]1C[C@@H](C)C=C2C=C[C@H](C)[C@H](CC[C@@H]3C[C@@H](O)CC(=O)O3)[C@H]21 [Lovastatin] | 9.79 | 2.77 | 7.75 | -0.0098 | 1.09
9 | Cc1nnc(C(=O)NC(C)(C)c2nc(C(=O)NCc3ccc(F)cc3)c(O)c(=O)n2C)o1 [Raltegravir (potassium salt)] | -0.288 | 1.86 | 0.698 | -5.1 | 5.8
10 | CCCCC[C@H](O)/C=C/[C@@H]1[C@H]2C/C(=C/CCCC(=O)O)O[C@H]2C[C@H]1O [Prostaglandin I2 (sodium salt)] | 0.101 | 3.79 | 11.9 | 1.5 | 4.02
11 | COc1cccc(N2CCN(C3=Nc4c(F)cccc4[C@H](CC(=O)O)N3c3cc(C(F)(F)F)ccc3OC)CC2)c1 [Letermovir] | 9.24 | -3.2 | 13.2 | -5.75 | -3.3
12 | CNC(=O)c1cnn(-c2nc(N)c3ncn([C@@H]4O[C@H](CO)[C@@H](O)[C@H]4O)c3n2)c1 [Regadenoson] | -3.36 | 0.153 | 6.41 | -0.999 | 3.31
13 | Clc1ccc2c(c1)CCc1cccnc1C2=C1CCNCC1 [Desloratadine] | 10.4 | 3.48 | 2.87 | -2.42 | 1.86
14 | CO[C@H]1C[C@@H]2CC[C@@H](C)[C@@](O)(O2)C(=O)C(=O)N2CCCC[C@H]2C(=O)O[C@H]([C@H](C)C[C@@H]2CC[C@@H](OC(=O)C(C)(CO)CO)[C@H](OC)C2)CC(=O)[C@H](C)/C=C(\C)[C@@H](O)[C@@H](OC)C(=O)[C@H](C)C[C@H](C)/C=C/C=C/C=C/1C [Temsirolimus] | 7.02 | -6.86 | -1.53 | 4.35 | 0.433
15 | COc1ccc2[nH]c([S+]([O-])Cc3ncc(C)c(OC)c3C)nc2c1 (stereo not given) [Omeprazole] | 14.6 | -0.657 | -0.859 | 0.506 | 5.66
16 | COC(=O)C1=C(C)NC(C)=C(C(=O)OCCN(C)Cc2ccccc2)C1c1cccc([N+](=O)[O-])c1 (stereo not given) [Nicardipine (hydrochloride)] | 7.46 | -1.35 | 14.3 | -16.5 | -6.14
17 | Cc1c(-c2ccc(O)cc2)n(Cc2ccc(OCCN3CCCCCC3)cc2)c2ccc(O)cc12 [Bazedoxifene (acetate)] | 9.87 | 1.08 | -9.97 | -5.25 | -3.93
18 | CC(COc1ccccc1)N(CCCl)Cc1ccccc1 (stereo not given) [Phenoxybenzamine (hydrochloride)] | 4.28 | 2.85 | 18.5 | -1.54 | 2.87
19 | CC[C@]1(O)C[C@H]2CN(CCc3c([nH]c4ccccc34)[C@@](C(=O)OC)(c3cc4c(cc3OC)N(C=O)[C@H]3[C@@](O)(C(=O)OC)[C@H](OC(C)=O)[C@]5(CC)C=CCN6CC[C@]43[C@@H]65)C2)C1 [Vincristine (sulfate)] | 3.18 | 3.21 | -4.31 | -2.03 | 1.46
20 | Cc1onc(-c2c(Cl)cccc2Cl)c1C(=O)N[C@@H]1C(=O)N2[C@@H]1SC(C)(C)[C@@H]2C(=O)O [Dicloxacillin (sodium salt hydrate)] | 9.09 | -2.02 | 8.63 | -4 | 0.484
21 | Cc1c(C(=O)Nc2ccc(N3C[C@@H](C)O[C@@H](C)C3)nc2)cccc1-c1ccc(OC(F)(F)F)cc1 [LDE225 (phosphate)] | 13 | -4.4 | -2.84 | -4.9 | 3.16
22 | N#Cc1ccc2[nH]cc(CCCCN3CCN(c4ccc5oc(C(N)=O)cc5c4)CC3)c2c1 [Vilazodone (hydrochloride)] | 12.6 | -3.13 | -16.6 | -3.2 | -4.96
23 | NC(=O)[C@@H]1CC[C@@H]2CN1C(=O)N2OS(=O)(=O)O [Avibactam (sodium salt)] | 1.97 | 0.773 | 5.58 | 4.75 | 6.37

Row | SMILES | difference in excitability [1] | difference in startle response [2] | difference in activity during first hour [3] | difference in habituation to acoustic stimuli [4] | difference [5]
24 | CCCCCCCCCCCCCCCCCCCCCCO [Docosanol] | 3.23 | 1.61 | -0.528 | -2.06 | 0.854
25 | CC(=O)NCCCS(=O)(=O)O [Acamprosate (calcium salt)] | 5.62 | 1.29 | -8.55 | 7.23 | 4.69
26 | C[C@@H](Oc1cc(-c2cnn(C3CCNCC3)c2)cnc1N)c1c(Cl)ccc(F)c1Cl [(R)-Crizotinib] | 11.1 | -4.49 | -3.18 | 0.409 | -0.753
27 | Cc1nc(Nc2ncc(C(=O)Nc3c(C)cccc3Cl)s2)cc(N2CCN(CCO)CC2)n1 [Dasatinib] | 11.4 | -1.6 | -4.95 | 1.58 | -0.962
28 | CC(C)(C)NC[C@H](O)COc1cccc2c1CCCC2=O [Levobunolol (hydrochloride)] | 5.55 | 1.6 | 12.7 | -1.95 | 5.62
29 | Cl.N=C(N)NCCC[C@H](N)C(=O)O [L-Arginine (hydrochloride)] | 4.03 | -4.09 | 10.1 | 2.29 | 0.624
30 | O=C1CCc2ccc(OCCCCN3CCN(c4cccc(Cl)c4Cl)CC3)cc2N1 [Aripiprazole] | 14.5 | 5.72 | 12.4 | -8.81 | -3.23
31 | CCCCCN(C)CCC(O)(P(=O)(O)O)P(=O)(O)O [Ibandronate (sodium hydrate)] | -4.51 | 1.53 | -2.16 | 7.06 | -0.0828
32 | CCN(CC)CCNC(=O)c1c(C)[nH]c(/C=C2\C(=O)Nc3ccc(F)cc32)c1C [Sunitinib (malate)] | 17.6 | -2.13 | -4 | 0.523 | -0.123
33 | CN(C)CCCN1c2ccccc2CCc2ccc(Cl)cc21 [Clomipramine (hydrochloride)] | 0.766 | 1.97 | -14.9 | -3.04 | -3.76
34 | CN(C)C(=O)c1cc2cnc(Nc3ccc(N4CCNCC4)cn3)nc2n1C1CCCC1 | 10.3 | -7.97 | 2.64 | -2.12 | 0.1
35 | CC[C@H]1OC(=O)[C@H](C)[C@@H](O[C@H]2C[C@@](C)(OC)[C@@H](O)[C@H](C)O2)[C@H](C)[C@@H](O[C@@H]2O[C@H](C)C[C@H](N(C)C)[C@H]2O)[C@](C)(O)C[C@@H](C)CN(C)[C@H](C)[C@@H](O)[C@]1(C)O [Azithromycin] | 19.6 | 2.02 | -4.37 | -3.98 | -0.0441
36 | CC(=O)NS(=O)(=O)c1ccc(N)cc1 [Sulfacetamide (sodium salt)] | 9.42 | 1.32 | -8.28 | 4.81 | 7.06
37 | CN(N=O)C(=O)N[C@@H](C=O)[C@@H](O)[C@H](O)[C@H](O)CO [Streptozotocin] | -0.24 | -1.97 | -9.76 | -6.76 | -1.53
38 | CC1=C(CC(=O)O)c2cc(F)ccc2/C1=C\c1ccc([S+](C)[O-])cc1 (stereo not given) [Sulindac] | 6.96 | 0.529 | 10.8 | 0.634 | -2.61
39 | COc1cc2nc(N(C)CCCNC(=O)C3CCCO3)nc(N)c2cc1OC (stereo not given) [Alfuzosin (hydrochloride)] | 9.01 | 2.43 | 5.63 | -6.84 | 1.55
40 | Cn1c(=O)cc(N2CCC[C@@H](N)C2)n(Cc2ccccc2C#N)c1=O [Alogliptin (benzoate salt)] | 9.09 | 5.66 | 10.7 | -0.862 | 0.5
41 | COc1ccnc(C[S+]([O-])c2nc3cc(OC(F)F)ccc3[nH]2)c1OC (stereo not given) [Pantoprazole] | 1.4 | 2.07 | 3.07 | -4.45 | 5.14
42 | Cc1nc2c([nH]1)-c1ccccc1N(C(=O)c1ccc(NC(=O)c3ccccc3-c3ccccc3)cc1)CC2 [Conivaptan (hydrochloride)] | 12.9 | 4.28 | -10.7 | 3.17 | -0.877
43 | CO[C@@]1(NC(=O)Cc2cccs2)C(=O)N2C(C(=O)O)=C(COC(N)=O)CS[C@@H]21 [Cefoxitin (sodium salt)] | 2.72 | 3.22 | 3 | 1.06 | 10.4
44 | CCOc1ccc2ccccc2c1C(=O)N[C@@H]1C(=O)N2[C@@H]1SC(C)(C)[C@@H]2C(=O)O [Nafcillin (sodium salt hydrate)] | 3.99 | -0.0381 | 19.4 | -2.07 | 5.58
45 | CC1(C)C[C@@H]1C(=O)N/C(=C\CCCCSC[C@H](N)C(=O)O)C(=O)O [Cilastatin] | -5.97 | 11.7 | 15 | -6.5 | 10.5
46 | CN(C/C=C/c1ccccc1)Cc1cccc2ccccc12 [Naftifine (hydrochloride)] | 11.1 | -5.96 | -7.66 | 1 | 7.26
